Experimental data as given in the supplement of paper PMC11732987, “Enantioselective OTUD7B fragment discovery through chemoproteomics screening and high-throughput optimisation” (Communications Chemistry, 2025).

Legend:
Assay in all cases: log2 ratio of Biotin-Ahx-Ub-VS probe labelling (compound/DMSO); higher = less target engagement, active = hit call of the paper (q ≤ 0.05, log2 ratio ≤ -1)
Conditions in all cases: treatment time: 3 h
[1] = compound: CCC1N(CCc2sccc12)C(=O)CCl
Outline: (§1)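 Compound at 50 or 200 µM, or DMSO, was applied for 3 h in triplicate to HEK293T lysate (495 µg per sample, Tris/CHAPS/IGEPAL buffer with protease inhibitors), after which Biotin-Ahx-Ub-VS was added at 0.5 µM final for 1 h. The labelled DUBs were pulled down with NeutrAvidin, digested with LysC and trypsin, and run by diaPASEF LC-MS/MS. Ratios are averaged base-two logs of compound over DMSO from median-normalised label-free quantities by unpaired t-test, counting only proteins with at least 2 unique peptides.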

[2] = compound: CN1c2ccccc2C(CS1(=O)=O)NC(=O)CCl
Outline: as §1

[3] = compound: Cl.ClCC(=O)N1CCc2ncncc2C1
Outline: as §1

[4] = compound: Cl.Cn1ncc2C(CCCc12)NC(=O)CCl
Outline: as §1

[5] = compound: ClCC(=O)NC1CCOc2ccccc12
Outline: as §1

[6] = compound: ClCC(=O)NC1CCCc2ccccc12
Outline: (§2)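 Each value is an average ratio of compound to vehicle, calculated by unpaired t-test. Lysate from HEK293T cells (495 µg per sample) was incubated in triplicate with compound over a concentration range or vehicle for 3 h and then with Biotin-Ahx-Ub-VS (0.5 µM final) for 1 h. Probe-labelled deubiquitinases were captured on NeutrAvidin, digested and run by diaPASEF LC-MS/MS, with Spectronaut label-free quantities normalised to the global median. Ratios are log2, and only proteins with at least two unique peptides were used.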

[7] = compound: ClCC(=O)N[C@@H]1CCCc2ccccc12
Outline: as §2

[8] = compound: ClCC(=O)N[C@H]1CCCc2ccccc12
Outline: as §2

[9] = compound: CCC1N(CCc2cc(OC)c(Cl)cc12)C(=O)CCl
Outline: as §1

[10] = compound: CCCC1N(CCc2cc(OC)c(OC)cc12)C(=O)CCl
Outline: as §1

[11] = compound: CN(Cc1cccc(Br)c1)C(=O)CCl
Outline: as §1

[12] = compound: CN(Cc1ccccc1)C(=O)CCl
Outline: as §1

[13] = compound: COc1ccc(CN(C)C(=O)CCl)cc1
Outline: as §1

[14] = compound: COc1cccc(CN(CCCc2ccccc2)C(=O)CCl)c1
Outline: as §1

[15] = compound: ClCC(=O)N1CCc2cc(Cl)c(Cl)cc2C1
Outline: as §1

[16] = compound: ClCC(=O)N1CCc2nc(ncc2C1)-c1ccccc1
Outline: as §1

[17] = compound: ClCC(=O)N1CCc2nocc2C1
Outline: as §1

[18] = compound: ClCC(=O)N1CCc2scc(Br)c2C1
Outline: as §1

[19] = compound: ClCC(=O)NC(C1CCCC1)c1cccs1
Outline: as §1

Measured: log2 ratio of Biotin-Ahx-Ub-VS probe labelling

FAM105A (UniProt Q9NUU6)
UniProt Q9NUU6, sequence (Q9NUU6 whole entry): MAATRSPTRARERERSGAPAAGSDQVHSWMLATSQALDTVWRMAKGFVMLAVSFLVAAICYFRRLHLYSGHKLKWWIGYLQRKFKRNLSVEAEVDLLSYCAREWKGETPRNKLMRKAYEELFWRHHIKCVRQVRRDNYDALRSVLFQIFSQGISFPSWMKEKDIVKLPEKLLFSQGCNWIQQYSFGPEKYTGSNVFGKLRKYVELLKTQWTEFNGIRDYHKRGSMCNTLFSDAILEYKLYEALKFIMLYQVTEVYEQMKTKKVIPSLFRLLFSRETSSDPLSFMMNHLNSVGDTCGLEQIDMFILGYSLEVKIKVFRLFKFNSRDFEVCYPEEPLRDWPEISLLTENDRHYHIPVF
inactive: [1]; compound concentration: 50uM -0.137 | [1]; compound concentration: 200uM -0.0129 | [2]; compound concentration: 50uM 0.0298 | [2]; compound concentration: 200uM 0.102 | [3]; compound concentration: 50uM -0.0634 | [3]; compound concentration: 200uM -0.355 | [4]; compound concentration: 50uM -0.00158 | [4]; compound concentration: 200uM -0.0665 | [5]; compound concentration: 50uM -0.0638 | [5]; compound concentration: 200uM -0.105 | [6]; compound concentration: 0.78uM 0.0819 | [6]; compound concentration: 1.56uM 0.102 | [6]; compound concentration: 3.13uM -0.00663 | [6]; compound concentration: 6.25uM 0.0556 | [6]; compound concentration: 12.5uM 0.00386 | [6]; compound concentration: 25uM -0.153 | [6]; compound concentration: 50uM 0.14 | [6]; compound concentration: 100uM -0.0653 | [6]; compound concentration: 200uM 0.157 | [7]; compound concentration: 0.78uM 0.0146 | [7]; compound concentration: 1.56uM 0.139 | [7]; compound concentration: 3.13uM 0.288 | [7]; compound concentration: 6.25uM 0.071 | [7]; compound concentration: 12.5uM -0.0354 | [7]; compound concentration: 25uM -0.00679 | [7]; compound concentration: 50uM 0.0826 | [7]; compound concentration: 100uM 0.0658 | [7]; compound concentration: 200uM -0.0519 | [8]; compound concentration: 0.78uM 0.122 | [8]; compound concentration: 1.56uM -0.0166 | [8]; compound concentration: 3.13uM 0.227 | [8]; compound concentration: 6.25uM 0.317 | [8]; compound concentration: 12.5uM 0.0169 | [8]; compound concentration: 25uM 0.0586 | [8]; compound concentration: 50uM -0.064 | [8]; compound concentration: 100uM 0.0853 | [8]; compound concentration: 200uM 0.091 | [9]; compound concentration: 50uM 0.0998 | [9]; compound concentration: 200uM -0.0916 | [10]; compound concentration: 50uM -0.253 | [10]; compound concentration: 200uM -0.175 | [11]; compound concentration: 50uM -0.187 | [11]; compound concentration: 200uM -0.00846 | [12]; compound concentration: 50uM -0.198 | [12]; compound concentration: 200uM 0.0229 | [13]; compound concentration: 50uM -0.0227 | [13]; compound concentration: 200uM -0.0524 | [14]; compound concentration: 50uM -0.219 | [14]; compound concentration: 200uM -0.197 | [15]; compound concentration: 50uM 0.119 | [15]; compound concentration: 200uM -0.429 | [16]; compound concentration: 50uM -0.124 | [16]; compound concentration: 200uM -0.242 | [17]; compound concentration: 50uM -0.252 | [17]; compound concentration: 200uM -0.149 | [18]; compound concentration: 50uM 0.049 | [18]; compound concentration: 200uM -0.0833 | [19]; compound concentration: 50uM 0.0872 | [19]; compound concentration: 200uM 0.0369
